Bioassay records as filed in PubChem BioAssay.
TDP1 cell noCPT – qHTS for Inhibitors of human tyrosyl-DNA phosphodiesterase 1 (TDP1): qHTS in cells in absence of CPT; Potency, µM (highest dose often 46.2 µM), most hits filed as inhibitors; AID 686978, 2013; DT40 Tdp1-/- hTDP1 cells, no CPT, ATP luminescence, 48 h; 15% of 420,000 active; further: nearly all actives have a fitted effect of over 55% in size
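Camptothecin absent (DMSO only). Human TDP1-complemented DT40 knockout cells, 400 cells/well, 37 °C for minimum 48 hr; ATP measured via CellTiter-Glo, 30 min dark incubation, luminescence.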
HT1080-NT tox – qHTS for induction of synthetic lethality in tumor cells producing 2HG: qHTS for the HT-1080-NT fibrosarcoma cell line | 1.6% of 360,000 active | HT-1080-NT fibrosarcoma viability, CellTiter-Glo ATP luminescence, 48 h | Potency, µM (highest dose often 46.1 µM), usual class: cytotoxic | AID 686970, 2013;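 further: NT is the 2HG producing partner of a matched IDH1 knockdown line; nearly all actives have a fitted effect of over 55% in size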
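HT-1080-NT fibrosarcoma cells (2HG-overproducing), 750 cells/well in RPMI with 5% FBS, dosed after 2 h and incubated 48 h at 37C. CellTiter-Glo luminescence normalized to DMSO and no-cell wells; concentration-response curves fitted and classed.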
IL1B secr inh – qHTS for Inhibitors of Inflammasome Signaling: IL-1-beta AlphaLISA Primary Screen; 4.7% of 360,000 active; activity change, % at 57.5 µM; THP-1 LPS/ATP IL-1B secretion, AlphaLISA, 16 h; active compounds read low; in the data active means activity change below about -50%; inconclusive means mostly about -30% to -49%
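THP-1 cells pretreated 1 hr with compounds (up to 57.5 uM final), then stimulated with LPS (250 ng/mL final) plus ATP (1.25 mM final); secreted IL-1B measured by AlphaLISA after 16 hr, decreased signal indicating inhibition.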
HT1080 IDH1KD tx – qHTS for induction of synthetic lethality in tumor cells producing 2HG: qHTS for the HT-1080-IDH1KD cell line; 2% of 360,000 active; HT-1080 IDH1 knockdown viability, ATP luminescence, 48 h; AID 686971, 2013; Potency, µM (top dose mostly 46.1 µM), hits mostly cytotoxic
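Knockdown cells (IDH1KD HT-1080) received compounds 2 h after plating at 750 cells/well and were kept 48 h at 37 °C in 5% FBS RPMI. A CellTiter-Glo luminescence read gave % activity for curve fitting.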
TDP1 cell CPT – qHTS for Inhibitors of human tyrosyl-DNA phosphodiesterase 1 (TDP1): qHTS in cells in presence of CPT; chicken DT40 Tdp1-/-;hTDP1 cells + 20 nM CPT, ATP luminescence, 48 h; 12% of 420,000 active; Potency, µM (titrated, usually from 46.2 µM), hits mostly inhibitors; further: nearly all actives have a fitted effect of over 55% in size
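Chicken DT40 Tdp1-/- cells complemented with human TDP1, 400 cells/well, exposed to compounds plus 20 nM camptothecin for at least 48 h at 37 C; viability read as ATP content by CellTiter-Glo luminescence.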
Of the large screens only hits and unclear results are named; the others gave an inactive call. Only some compounds are listed: those with a hit (about 19% of all), similar ones and a draw of the others. Unless noted, the call rests on the fitted dose curve; in most records, active means well fitted curve in the direction sought with a large enough effect; inconclusive means small, poorly fitted or top-dose-only effect, or another doubt; inactive means no such curve, though single readings can be large; an effect the other way counts as inactive or inconclusive.

O=C(NCCCN1CCOCC1)c1ccc2c(=O)n(Cc3ccccc3)c(=S)[nH]c2c1	TDP1 cell noCPT inconclusive, HT1080-NT tox 18µM, IL1B secr inh -73, HT1080 IDH1KD tx 16µM
Cc1ccc(-n2[nH]c(C)c(/C=N/Nc3ccc([N+](=O)[O-])cc3[N+](=O)[O-])c2=O)cc1C	TDP1 cell noCPT 21µM, HT1080-NT tox inconclusive, HT1080 IDH1KD tx 21µM, TDP1 cell CPT inconclusive
COc1ccc(S(=O)(=O)N2CCCCC2)cc1NC(=O)Cn1cnc2ccccc2c1=O	none
COC(=O)N1CCCCC1c1cc(C(=O)Nc2ccc(OC)cc2C)no1 (centres undefined)	none
Cc1ccc(C(=O)Nc2ccsc2C(=O)O)cc1	TDP1 cell noCPT 15µM, TDP1 cell CPT inconclusive
O=C(NC1CCCCC1)C(c1ccccc1)n1c(=O)c(-c2cc3ccccc3[nH]2)nc2ccccc21 (centres undefined)	TDP1 cell noCPT inconclusive, IL1B secr inh -68.8, HT1080 IDH1KD tx inconclusive, TDP1 cell CPT inconclusive
Cc1ccc(S(=O)(=O)N2CCCC2CNC(=O)C(=O)Nc2ccc(F)cc2F)cc1 (centres undefined)	TDP1 cell noCPT 15µM, TDP1 cell CPT 23µM
CC1=NN(/C(=N\c2nnc(C)s2)Nc2ccccc2)[C@H](c2cccc3ccccc23)S1	TDP1 cell noCPT inconclusive, TDP1 cell CPT 23µM
CC(=O)N1CCN(C(=O)c2cc(-c3cccc4ccccc34)nc3ccccc23)CC1	TDP1 cell noCPT 16µM, TDP1 cell CPT 15µM
Cc1ccc(-c2nc3ccccc3nc2-c2ccccc2)cc1	TDP1 cell noCPT 15µM, TDP1 cell CPT inconclusive
COc1ccc2c(/C=C/c3cc[n+](C)cc3)c[nH]c2c1	TDP1 cell noCPT 7.3µM, TDP1 cell CPT 9.2µM
OCCCn1c(C2CCCN2c2nc(-c3ccc(F)cc3)cs2)nc2cc(C(F)(F)F)ccc21 (centres undefined)	TDP1 cell noCPT inconclusive, IL1B secr inh -57, TDP1 cell CPT 8.2µM
N#C/C(=C\c1cccnc1)C(=O)Nc1cccc2ccccc12	TDP1 cell noCPT inconclusive, HT1080-NT tox inconclusive, IL1B secr inh inconclusive, HT1080 IDH1KD tx 21µM, TDP1 cell CPT inconclusive
Cc1cccc(C(=O)N[C@H](C(=O)Nc2nc3ccc(S(C)(=O)=O)cc3s2)C(C)C)c1	TDP1 cell noCPT inconclusive, IL1B secr inh inconclusive, HT1080 IDH1KD tx inconclusive, TDP1 cell CPT inconclusive
OC(c1cc(-c2ccc(C(F)(F)F)cc2)nc(C(F)(F)F)c1)C1CCCCN1 (centres undefined)	TDP1 cell noCPT 6.5µM, HT1080-NT tox inconclusive, IL1B secr inh -104, HT1080 IDH1KD tx inconclusive, TDP1 cell CPT 1.6µM
Cc1cccc(-n2ncc3c(N4CCC(C)CC4)ncnc32)c1	TDP1 cell noCPT inconclusive, IL1B secr inh inconclusive, TDP1 cell CPT inconclusive
O=C(NCc1ccc(F)cc1)c1cc(C2CCCN(C(=O)c3ccccn3)C2)on1 (centres undefined)	none
O=C(NCC(c1ccco1)N1CCOCC1)c1ccccc1 (centres undefined)	none
O=S(=O)(Nc1ccc(-c2csc(-c3ccccc3)n2)cc1)c1ccccc1	TDP1 cell noCPT 18µM, HT1080-NT tox inconclusive, IL1B secr inh -102, HT1080 IDH1KD tx inconclusive
CC1CN(C(=O)N2CCC(C(=O)NCCC3=CCCCC3)CC2)c2ccccc2O1 (centres undefined)	TDP1 cell noCPT inconclusive (no result: HT1080-NT tox, IL1B secr inh, HT1080 IDH1KD tx)
Cc1ccc2c(c1)[C@@H]1CN(C)CC[C@@H]1N2S(=O)(=O)c1ccc(F)cc1	TDP1 cell noCPT inconclusive, TDP1 cell CPT inconclusive
CN(c1ccccc1)S(=O)(=O)c1cccc2ccccc12	none
O=C(c1cccs1)N1N=C(c2ccccc2)CC1c1ccccc1 (centres undefined)	TDP1 cell noCPT inconclusive, TDP1 cell CPT inconclusive
CCc1c(C)sc2nc(SCC(=O)Nc3cc(C)on3)n(CCOC)c(=O)c12	TDP1 cell noCPT 1.2µM, TDP1 cell CPT inconclusive
COc1ccc2c(c1)c1c(c(=O)n(-c3ccc(C)cc3)c(=O)n1CC(=O)NCc1ccc(C)cc1)n2C	TDP1 cell noCPT 6.5µM, TDP1 cell CPT 7.3µM (no result: HT1080-NT tox, IL1B secr inh, HT1080 IDH1KD tx)
O=[N+]([O-])c1cc(Cl)ccc1N1CCCCC1	IL1B secr inh inconclusive
CSc1nnnn1-c1ccc(Cl)cc1	none
COc1ccc(OC)c(CCNC(=O)c2c(C)oc3ncn(CC(C)C)c(=O)c23)c1	TDP1 cell noCPT 18µM, TDP1 cell CPT inconclusive (no result: HT1080-NT tox, IL1B secr inh, HT1080 IDH1KD tx)
Cc1ccc(/C=c2\sc3n(c2=O)CN(c2cccc(Br)c2)CN=3)o1	IL1B secr inh -51
Cc1ccc(S(=O)(=O)N/N=C/c2c(F)cccc2Cl)cc1	TDP1 cell noCPT inconclusive, TDP1 cell CPT 16µM
Cc1cc(NC(=O)Cc2ccccc2)c2ccccc2n1	TDP1 cell noCPT 2.6µM, HT1080-NT tox inconclusive, TDP1 cell CPT 5.2µM
COc1ccc(C(=O)Nc2ccc3ccccc3c2)c(OC)c1	TDP1 cell noCPT inconclusive, TDP1 cell CPT inconclusive
Clc1ccc(SCCCCn2ccnc2)cc1	TDP1 cell noCPT inconclusive, TDP1 cell CPT inconclusive
CN(CC(=O)Nc1cccc(F)c1)C(=O)CNS(=O)(=O)c1ccc(N(C)C)c([N+](=O)[O-])c1	TDP1 cell noCPT inconclusive
COc1cc(NC(=O)c2cc(OC)c(OC)c(OC)c2)c(OC)cc1NC(=O)CN1CCCCC1	TDP1 cell noCPT inconclusive, TDP1 cell CPT inconclusive
Cn1c(N)c(C(=O)COC(=O)c2ccc(-c3ccccc3)cc2)c(=O)n(C)c1=O	TDP1 cell noCPT inconclusive, TDP1 cell CPT inconclusive
C=CC[C@@H](CC(=O)N[C@H](CO)Cc1ccccc1)C(=O)N[C@H](COC(=O)[C@@H](CC=C)CC(=O)OC(C)(C)C)Cc1ccccc1	TDP1 cell noCPT inconclusive, IL1B secr inh -52, TDP1 cell CPT inconclusive
Cc1cccc(NC(=O)C2CCCN2C(=O)OCc2ccccc2)c1 (centres undefined)	TDP1 cell noCPT 0.058µM
CCc1cc2c(NC(Cc3ccccc3)C(=O)O)nc(C)nc2s1 (centres undefined)	none
COc1cc(NC(=O)c2ccco2)ccc1NC(=O)C(C)C	none
Cc1cccc(NC(=S)Nc2ccccn2)c1	TDP1 cell noCPT 8.2µM, TDP1 cell CPT inconclusive
COc1ccc(/C=N/NC(=O)c2ccc(COCC(F)(F)C(F)F)cc2)cc1	none
